The values that follow come from PubChem BioAssay.

The nature of this experiment: COS7 lysate on small-molecule microarray, probe aHis, 635 nm (AID 1123).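 Also: z-score combines 667nm fluorescence intensity with signal-to-noise per printed compound spot.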 The settings on record: COS7 cell lysate, fluorescence, higher = more signal.
Consider `C=CC[C@@]1(C(=O)N2CCOCC2)N=C(c2ccc(OCCCO)cc2)O[C@@H]1c1ccccc1`, for which the composite z-score stood at 2.17. In turn, `COc1cc2c(cc1OC)CN(C(=O)[C@H]1[C@@H]3C(=O)O[C@@H](c4ccccc4)[C@@H](c4ccccc4)N3[C@@H](c3ccc(O)cc3)[C@]13C(=O)Nc1ccc(C#CC4(O)CCCCCC4)cc13)CC2` had a composite z-score of 3.61. The figure for `O=C/C=C/c1ccccc1Cl` is 0.333. The figure for `C=CCC(OC(C)=O)[C@@H]1[C@@H](N(Cc2cccc3ccccc23)C(=O)Cc2ccc(F)cc2)c2cc(OCCCO)ccc2N1C(=O)Cc1ccc2ccccc2c1` (stereo not given in full) is 0.293; for `CC(=O)NCCCC[C@@H]1NC(=O)[C@@H]2C[C@H](C(=O)NCCCCCNC(=O)CS)[C@H](c3ccc(O)cc3)N2C1=O` it is 0.534. Under `C[N+](C)(C)CCCCNC(=O)[C@@H]1C[C@@H]2C(=O)N3CCC[C@H]3C(=O)N2[C@@H]1c1cccc(OCCO)c1` stands 0.538; under `O=C(NCC(O)CO)[C@]1(Cc2ccccc2)N=C(c2ccc(OCCCO)cc2)O[C@@H]1c1ccccc1` (stereo not given in full), 3.43; under `COC(=O)Cn1c(C(=O)N2CCCC2)cc2c1C[C@H]1CN(C(=O)c3ccccc3)[C@@](Cc3ccccc3)(C(=O)OC)[C@@H]21`, 1.99. Molecule `CCOC(=O)[C@H]1C/C=C/C[C@H](C(=O)OCC)C(=O)O[C@H]2[C@@H](OC)O[C@H](CO)[C@@H](OC(=O)Nc3ccc(Br)cc3)[C@@H]2OC1=O` returned a composite z-score of 2.22. Under `CO[C@@H]1COC(=O)[C@@H]2CCCN2C(=O)CC=C[C@@H](C)[C@H](OC)COC(=O)[C@@H]2CCCN2C(=O)CC=C[C@H]1C` stands -0.422.
